{"source": "PubChem BioAssay AID624418", "about": "(National Center for Advancing Translational Sciences (NCATS), 2012)", "note": "Hit rate of the full screen: of about 410,000 compounds, about 530 (0.13%) were called active. Inconclusive results (about 5%) are left out. Only a selection was taken, and actives are over-represented in it overall. Unmarked numbers belong to inactive results. The call rests on the fitted dose curve; in most records, active means well fitted inhibition curve with a large enough effect; inconclusive means small, poorly fitted or top-dose-only effect, or another doubt; inactive means no such curve, though single readings can be large or run the other way. On the % scale 0 is the no-effect control and ±100 the full control effect; potency means the concentration at half of the fitted maximal effect.", "data": [{"test": "qHTS of GLP-1 Receptor Inverse Agonists: Cytotox Screen;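 further: loss of luciferase light is scored as toxicity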", "settings": "HEK293 cAMP-luciferase reporter cells, luminescence, 24 h; series mostly up to 38.3 µM; activity change, negative = inhibition: at the top concentration", "excerpt": "The overall goal of this project was to develop a novel assay for discovering small molecule ligands for class B1 G protein-coupled receptors (GPCRs). Very few agonists (or inverse agonists) with generally weak activity for this entire group of physiologically important receptors are known to date. To establish proof-of-principle that this critical bottleneck can be overcome with a suitable screening approach, our studies focused on the class B1 receptor for glucagon-like peptide-1 (GLP-1R), a potential therapeutic target for diabetes and neurodegenerative disease.\nThe assay was developed using a cell-based functional readout. Toward this goal, stably transfected HEK293 cell clones were established that co-express (i) a cAMP-responsive luciferase reporter gene, and (ii) constitutively active GLP-1R that upon ligand interaction inhibit (inverse agonists) the luciferase activity. In addition, two control cell lines were developed: (i) one that express only the cAMP-responsive reporter gene to enable initial exclusion of GLP-1R independent effects of candidate probes; and (ii) one with the reported gene cloned with another constitutively active orphan receptor GPR119 to enable exclusion of GLP-1R independent inhibitor effects of candidate inverse agonists.\nTo that end, this assay was optimized for 1536-well format and screened against the MLSMR. Then the same collection was run in this cytotoxicity assay where inhibition was the undesired outcome.\nNIH Molecular Libraries Probe Production Network [MLPCN]\nNIH Chemical Genomics Center [NCGC]\nPI Name: Martin Beinborn, Tufts Medical Center\nSix ul of cell suspension (200 cells/uL in DMEM + 10% Nu serum + 1% pen-strep) is dispensed in a white solid 1536-well plate. The plates are incubated for 12 hours at 37 deg C at 5% CO2 followed by addition of 23 nL compounds. After 24 hr incubation at 37 deg C and 5% CO2, 3 uL of luciferase assay detection reagent is added. A luminescence read is obtained on the PerkinElmer Viewlux after 12 min incubation at room temperature.", "values": [{"smiles": "COc1ccc(NC(=O)C(c2ccccc2)N2Cc3ccccc3C2=O)cc1", "note": "(stereo not drawn)", "activity change, negative = inhibition": "3.88%"}, {"smiles": "COc1ccc(OC)c(NC(=O)C2CCCN(S(=O)(=O)c3ccc4c(c3)CCCC(=O)N4)C2)c1", "note": "(stereo not drawn)", "activity change, negative = inhibition": "-1.5%"}, {"smiles": "CC(C)(C)OC(=O)N1CCC(c2c(C(=O)N3CCN(c4cccc(Cl)c4)CC3)cnn2-c2cccc(Cl)c2)CC1", "activity change, negative = inhibition": "1.54%"}, {"smiles": "CCN(CC(=O)Nc1ccc(Cl)c(S(=O)(=O)N(C)C)c1)Cc1nc2ccccc2c(=O)[nH]1", "activity change, negative = inhibition": "0.695% [at 0.307 µM]"}, {"smiles": "CCOCCCNC(=O)c1c(NC(=O)Cc2coc3c(C)c(C)ccc23)sc2c1CCC2", "activity change, negative = inhibition": "23.9%"}, {"smiles": "Cc1ccc(-c2noc(CSc3nnc(-c4ccc(Cl)cc4)n3C)n2)cc1", "activity change, negative = inhibition": "4.15%"}, {"smiles": "Cc1c(C(=O)NCCN2CCOCC2)sc2nc(-c3ccc(F)cc3)cn12", "activity change, negative = inhibition": "7.28%"}, {"smiles": "CCCCN1CC(c2nc3ccccc3n2CCCCOc2ccc(C)cc2C)CC1=O", "note": "(stereo not drawn)", "activity change, negative = inhibition": "-18.1%"}, {"smiles": "COc1ccc(C(=O)CSc2c(C(C)C)cnc3c2c(=O)n(C)c(=O)n3C)cc1", "activity change, negative = inhibition": "-5.41%"}, {"smiles": "COC(=O)c1c(NC(=O)c2ccc(Cl)c(Cl)c2)sc2c1CCCC2", "activity change, negative = inhibition": "-15.6%"}, {"smiles": "Cc1ccc2nc(COc3ccccc3NC(=O)Nc3ccc(F)c(Cl)c3)cc(=O)n2c1", "activity change, negative = inhibition": "0.117%"}, {"smiles": "O=c1[nH]c2cc(Br)ccc2n2cccc12", "activity change, negative = inhibition": "-1.34%"}, {"smiles": "COc1c(Cl)cc(Cl)cc1C(=O)Nc1cccc2cccnc12", "activity change, negative = inhibition": "1.03%"}, {"smiles": "Cc1nn(-c2ccc(N3CCCCC3)nn2)c(C)c1CCC(=O)NCc1ccc(F)cc1", "activity change, negative = inhibition": "1.15%"}, {"smiles": "COc1ccc(C(F)(F)F)cc1NC(=O)c1sc2nc(-c3cccs3)ccc2c1N", "activity change, negative = inhibition": "42.7%"}, {"smiles": "Oc1ccc(N=Nc2nccs2)c(O)c1", "Potency": "8.91 µM (active)"}, {"smiles": "CCN1CCN(c2ncnc3c2cnn3-c2ccc(C)c(C)c2)CC1", "activity change, negative = inhibition": "2.92%"}, {"smiles": "CN(Cc1ccccc1)C(=O)CCS(=O)(=O)c1cc(Br)cc2c1N(C(=O)C1CC1)CC2", "activity change, negative = inhibition": "0%"}, {"smiles": "CCCC(=O)Nc1ccc2oc(-c3ccc(O)c(Br)c3)nc2c1", "activity change, negative = inhibition": "1.34%"}, {"smiles": "Oc1ccc2ccccc2c1N=Nc1nccs1", "Potency": "4.47 µM (active)"}, {"smiles": "COc1cccc(-c2nc(S(=O)(=O)c3ccc(C)cc3)c(NCc3ccccc3)o2)c1", "activity change, negative = inhibition": "0%"}, {"smiles": "CC1=NN(C(=O)CCc2ccccc2O)C(O)(C(F)(F)F)C1", "note": "(stereo not drawn)", "activity change, negative = inhibition": "-13.2%"}, {"smiles": "CCOc1cc(C2c3c(-c4ccc(Br)cc4)n[nH]c3C(=O)N2c2ccc(Cl)cc2)ccc1O", "note": "(stereo not drawn)", "activity change, negative = inhibition": "-25.1%"}, {"smiles": "CC(C)CN1CCC1(C)C(=O)Nc1ccc(OC(F)F)cc1", "note": "(stereo not drawn)", "activity change, negative = inhibition": "-4.92%"}, {"smiles": "CCCCCc1c(-c2ccc(OC)c(OC)c2)ncn1CCc1ccccc1OC", "activity change, negative = inhibition": "-9.3%"}, {"smiles": "Cc1csc(NC(=S)Nc2cccc(Cl)c2)n1", "Potency": "0.891 µM (active)"}, {"smiles": "COc1ccc(C2CC(=O)Nc3c2c(=O)nc2c(C)cccn32)cc1OC", "note": "(stereo not drawn)", "activity change, negative = inhibition": "-5.18%"}, {"smiles": "CCOC(=O)c1ccc(NC(=O)c2ncn(-c3ccccc3)n2)cc1", "activity change, negative = inhibition": "1.46%"}, {"smiles": "CCOc1ccc(NC(=O)c2cc3c(=O)n(Cc4cccs4)ccc3nc2C)cc1", "activity change, negative = inhibition": "-11.3%"}, {"smiles": "CCOc1ccc(N(Cc2ccccc2)C(=O)c2nc(S(C)(=O)=O)ncc2Cl)cc1", "Potency": "7.94 µM (active)"}, {"smiles": "COc1ccc(CCNCc2c(C(=O)O)c(C)n(Cc3cccc(C)c3)c2C)cc1OC", "activity change, negative = inhibition": "-1.48%"}, {"smiles": "CCc1ccccc1N1CN(Cc2ccco2)CNC1=S", "activity change, negative = inhibition": "1.02%"}, {"smiles": "CCc1nc2nc(C)cc(Nc3ccc(F)c(Cl)c3)n2n1", "activity change, negative = inhibition": "17.1%"}, {"smiles": "Cc1ccccc1CN1CCC(CNC(=O)c2cc3ccc4cccnc4c3[nH]2)CC1", "activity change, negative = inhibition": "-26.7%"}, {"smiles": "Cc1ccc(S(=O)(=O)c2nnn3c2nc(N2CCN(c4ccccc4F)CC2)c2cc(Cl)ccc23)cc1C", "activity change, negative = inhibition": "-2.54%"}, {"smiles": "CC(C)(C)C1CCc2c(sc(NC(=O)c3ccccc3F)c2C(=O)N2CCCCC2)C1", "note": "(stereo not drawn)", "activity change, negative = inhibition": "-15.3%"}, {"smiles": "O=C(Cn1cnc2c(oc3ccccc32)c1=O)Nc1ccc(OC(F)(F)F)cc1", "activity change, negative = inhibition": "7.7%"}, {"smiles": "COc1ccc(-c2nn(-c3ccccc3)cc2/C=N/Nc2ccccn2)cc1OC", "Potency": "5.01 µM (active)"}, {"smiles": "CC(C)N(Cc1ccccc1)C(=S)Nc1ccc(OC(F)F)cc1", "activity change, negative = inhibition": "-0.269%"}, {"smiles": "CCOc1cc(C(=O)NCCc2csc3nc(-c4ccc(C)cc4)nn23)cc(OCC)c1OCC", "activity change, negative = inhibition": "7.6%"}, {"smiles": "Cc1ccc(Cl)cc1NC(=O)/C(C#N)=C\\c1cn(Cc2ccc(F)cc2)c2ccccc12", "activity change, negative = inhibition": "14.9%"}, {"smiles": "COc1ccc(N(CC(=O)NCCc2ccc(Cl)cc2)S(=O)(=O)c2c(C)nn(C)c2C)cc1", "activity change, negative = inhibition": "-6.46%"}, {"smiles": "Cc1c(CNC2CCCCC2)c(C(=O)O)c(C)n1Cc1cccc(Cl)c1", "activity change, negative = inhibition": "3.57%"}, {"smiles": "Clc1ccc(CSc2nncn3c2cc2occc23)cc1", "activity change, negative = inhibition": "1.37%"}, {"smiles": "CC1(C(=O)N/N=C/c2cc3c(cc2Br)OCO3)CC1(Br)Br", "note": "(stereo not drawn)", "activity change, negative = inhibition": "5.99%"}, {"smiles": "CCOc1ccc(S(=O)(=O)c2cn(Cc3ccc(OC)cc3)c3ccc(F)cc3c2=O)cc1", "activity change, negative = inhibition": "6.07%"}, {"smiles": "CC(C)Oc1ccc(NC(=O)c2cc3ccccc3o2)cc1", "activity change, negative = inhibition": "-8.43%"}, {"smiles": "S=C(NCCc1ccccc1)NCc1ccccc1Cl", "activity change, negative = inhibition": "-14.8%"}]}]}
